Screens from PubChem.
aSyn 5UTR inh: 5' untranslated region of α-synuclein, MLPCN primary screen | alpha-synuclein 5'UTR reporter, inhibitor activity | inhibition, % (tested at 7.5 µM) | hit rate 0.82% among 300,000 | AID 1813; in the data active = inhibition above about 60%;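 also: H4 neuroglioblastoma cells stably carrying SNCA 5'UTR luciferase fusion; 0% = DMSO wells and 100% = positive control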
APP 5UTR inh: APP translation inhibition; hit rate 0.82% among 190,000; inhibition, % at 2 µM; AID 1285; SH-SY5Y APP 5'UTR-luciferase reporter, luminescence;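 active = inhibition above a set limit, derived from the sample mean plus 3 SD, cut at about 45% in these data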
KLF5 inh: suppresses KLF5 promoter-driven expression; DLD-1 KLF5 promoter-luciferase reporter, luminescence; inhibition, % at 5 µM; hit rate 0.23% among 290,000; AID 1700;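 active = inhibition above a per-plate limit of that plate's mean compound inhibition plus 3 SD, cut at about 60% in these data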;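 also: 0% = DMSO wells and 100% = LY294002 at 200 µM; higher means less KLF5 promoter-driven luciferase light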
BaF3 tox: parental Ba/F3 viability inhibition as JAK2V617F counter-screen. CellTiter-Glo ATP luminescence. inhibition, % at 5.6 µM. hit rate 1.1% among 220,000. AID 1486;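 active = inhibition above a per-campaign cutoff, the mean inhibition of all tested compounds plus 3 SD, cut at about 27% in these data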;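 also: 0% = DMSO wells and 100% = JAK Inhibitor I control wells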
IEC-6 tox: counter-screen for KLF5 inhibitors: cytotoxicity in IEC-6 cells. IEC-6 cytotoxicity, luminescence viability. AID 1825. hit rate 0.78% among 290,000. inhibition, % at 5 µM;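 also: 0% = plate median of test compound wells and 100% = cytotoxic reference compound wells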
Ba/F3 V617F tox: loss of viability in JAK2V617F-driven Ba/F3 cells. hit rate 1.1% among 220,000. inhibition, % at 5.6 µM. Ba/F3 EpoR-JAK2V617F viability, ATP luminescence;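 active = inhibition above the campaign mean plus 3 SD over all tested compounds, cut at about 24% in these data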;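 also: cytokine-independent growth of Ba/F3 cells driven by EpoR plus mutant JAK2; 0% = DMSO-treated cells and 100% = JAK inhibitor I control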
IEC-6 cytotox cf: IEC-6 cytotoxicity, confirmation assay; shares compounds with IEC-6 tox; IEC-6 rat intestinal epithelial viability, luminescence; inhibition, % at 5 µM; hit rate 63% among 1,900; AID 1907;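 also: 0% = vehicle and 100% = reference cytotoxic drug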
* marks the source's active call; other numbers are inactive results; . = no result given. An excerpt weighted towards active compounds, which were near 2.2% of everything screened. Rule as the data show it, unless noted: active = inhibition above about 22%; inactive = the rest.

SMILES	aSyn 5UTR inh	APP 5UTR inh	KLF5 inh	BaF3 tox	IEC-6 tox	Ba/F3 V617F tox	IEC-6 cytotox cf
Cn1nnc(NC(=S)NC(=O)c2cccc3c(Cl)cccc23)n1	-5.6	.	-2.9	.	3.0	.	.
COc1ccc(Cl)cc1NC(=O)CN(C)CC(=O)Nc1ccc(Br)cc1	10.2	8.1	-16.1	7.6	-1.0	4.7	.
O=C(O)c1nn(CCOc2c(Cl)cccc2Cl)c(=O)c2ccccc12	-5.1	.	29.3	.	39.7*	.	17.7
COc1cccc(Oc2cnc(N)nc2-c2ccc(OC)cc2O)c1	54.5	60.8*	35.4	62.1*	45.4*	68.4*	33.0*
COc1ccc([N+](=O)[O-])cc1NC(=O)C(C)OC(=O)C1CCC1 (stereo unspecified)	-8.7	.	.	.	.	.	.
Cc1nsc2nc3c(F)c(F)c(F)c(F)c3cc12	-49.4	.	-2.5	.	29.4*	.	5.2
CC(=O)NC1=C(Nc2ccc(N(C)C)cc2)C(=O)c2ccccc2C1=O	-19.8	.	-141.1	.	67.4*	.	41.4*
COc1ccccc1N(C)S(=O)(=O)c1ccc(C(=O)OCC(=O)N(C(C)C)C(C)C)cc1	9.4	-5.3	-8.8	0.0	3.1	-0.7	.
Cc1ccn2c(C(=O)CSc3ccccc3Cl)c(C)nc2c1	15.4	-5.4	2.2	0.3	40.5*	-3.9	37.9*
COc1ccc(Cl)cc1NC(=O)CSc1nc(Nc2ccccc2)nc(N2CCOCC2)n1	8.3	.	9.0	.	30.4*	.	11.9
Cc1cc(N)n2ncc(-c3ccc(Cl)cc3)c2n1	-51.5	-96.0	-21.0	-1.9	25.1*	0.6	26.0*
Cn1cc(CNCc2ccccc2OCC(O)CN2CCc3ccccc3C2)cn1 (stereo unspecified)	-6.5	12.6	-40.4	3.3	3.2	-2.5	.
CCCOc1c(OC)cccc1C1CC(=O)Nc2cc3c(cc21)OCO3 (stereo unspecified)	-2.7	9.2	-4.5	1.4	0.2	0.3	.
COc1ccc(-c2cc(C)no2)cc1S(=O)(=O)N(C)c1ccc(C)c(C)c1	28.4	.	-20.6	.	2.8	.	.
O=C(O)C1C2CCC(O2)C1C(=O)Nc1ccc(OC(F)F)cc1 (stereo unspecified)	-2.7	.	-13.7	.	-2.9	.	.
Cc1ccc2ccc3ccc(C)nc3c2n1	72.0*	.	51.0	.	90.6*	.	37.1*
CCC(=O)N1CCN(c2ccccc2NC(=O)c2ccc([N+](=O)[O-])o2)CC1	-48.6	.	0.9	.	37.7*	.	15.5
COc1ccc(C(=O)c2ccc(Cl)c([N+](=O)[O-])c2)cc1	39.2	95.0*	-29.6	91.2*	66.1*	91.4*	72.6*
Nc1nc(Cl)nc2c1ncn2[C@@H]1O[C@H](CO)[C@@H](O)[C@H]1O	12.8	-1.0	30.6	3.0	44.3*	0.2	-6.0
Cc1ccccc1CS(=O)(=O)c1ncc(Cl)c(C(=O)Nc2ccc(F)cc2)n1	64.2*	.	9.2	.	60.7*	.	9.7
Cc1cccc(NC(=O)Nc2ccc3c(c2)CCC3)c1	-115.7	.	-113.0	.	89.8*	.	8.1
O=C(NCc1csc(-c2cccs2)n1)C1CCC1	.	.	-56.0	0.1	-4.2	-3.3	.
COc1ccc(Cn2c(C3CC3)nc3ccc(NC(=O)c4cccnc4)cc3c2=O)cc1	-176.2	.	-5.1	.	37.0*	.	21.0
Nc1cccc(C(=O)OCC(=O)Nc2cccc3c2C(=O)c2ccccc2C3=O)c1	16.1	10.1	-23.7	3.8	1.8	0.8	.
COc1ccccc1C1c2ccc3ccccc3c2Oc2ncn(CCN(C)C)c(=N)c21 (stereo unspecified)	-11.2	.	-13.8	.	15.4	.	.
SMILES	aSyn 5UTR inh	APP 5UTR inh	KLF5 inh	BaF3 tox	IEC-6 tox	Ba/F3 V617F tox	IEC-6 cytotox cf
CC(C)c1ccc(Nc2ncccc2C(=O)O)cc1	-100.7	-139.5	-186.0	10.8	58.5*	7.0	26.3*
CCc1nc(C(N)=O)c2[nH]c(=O)n(-c3ccc(OC)cc3OC)c2n1	7.2	.	-11.7	.	-3.5	.	.
COc1ccc(C2=NOC(C(=O)NCc3ccco3)C2)cc1 (stereo unspecified)	-77.1	25.0	15.2	3.1	25.1*	-1.5	35.4*
C=CCNC(=O)CN1CCN(C(c2ccccc2)c2ccccc2)CC1	-12.2	.	-38.0	.	-1.2	.	.
c1ccc(CNc2ncnc3c2cnn3Cc2ccccc2)cc1	15.2	2.4	1.0	33.2*	27.4*	27.0*	35.0*
O=[N+]([O-])c1ccc(N=NN(CCO)CCO)cc1	-15.4	-12.6	-13.2	3.7	-3.2	-3.3	.
C=CCOC(=O)C1=C(C)NC(SCC(N)=O)=C(C#N)C1c1ccc(C)cc1 (stereo unspecified)	8.0	.	-7.0	0.9	-3.6	-0.9	.
COc1cc2c(c(OC)c1OC)-c1ccc(NC(=O)c3ccc(F)cc3)c(=O)cc1[C@@H](NC(C)=O)CC2	-25.9	.	17.5	.	26.0*	.	52.6*
COc1ccc(S(=O)(=O)Nc2cc(SCC(=O)O)c(O)c3ccccc23)cc1	7.0	.	-81.5	.	19.9	.	.
Cc1cc(/C=N/n2cnnc2)c(C)n1-c1ccc(Cl)cc1	16.1	-2.8	-1.9	4.6	7.2	5.9	.
O=c1cc(CSc2ccc(Cl)cc2)nc(-c2ccccc2)[nH]1	-0.9	18.2	2.1	5.6	0.0	-1.4	.
COC(=O)c1cc(C(=O)c2c(C)cc3ccccn23)cc([N+](=O)[O-])c1	-40.7	.	3.4	.	44.3*	.	48.0*
COCCn1c(SCC(=O)Nc2ccccc2OC)nnc1-c1ccco1	5.2	.	6.0	.	-6.2	.	.
O=C(CSc1nnc(-c2ccc(Br)cc2)o1)Nc1cccc2ccccc12	.	-2.8	-0.8	3.0	-2.4	-1.2	.
CCOc1cc(S(=O)(=O)NCc2ccncc2)ccc1Cl	9.7	1.6	-5.5	84.3*	24.0*	63.9*	19.9
CCCOc1ccccc1C1CC(=O)NC2=C1C(=O)CCC2 (stereo unspecified)	32.1	21.4	-6.0	27.8*	37.2*	18.1	32.8*
CCOc1ccc(N(C)S(=O)(=O)c2ccc(-c3cc(C)no3)s2)cc1	-58.7	.	38.9	.	56.9*	.	38.1*
O=C(O)c1ccc(N/N=C/C=C/c2ccccc2[N+](=O)[O-])cc1	-127.0	-112.9	-135.0	-0.6	23.7*	3.7	38.6*
Cc1ccc2oc(C(=O)N3CCC(O)(c4cccc(C(F)(F)F)c4)CC3)c(C)c2c1	-8.7	.	-3.1	.	5.8	.	.
COc1ccc(-c2cc(CCCC(=O)NCCc3cc(OC)ccc3OC)no2)cc1	7.1	1.8	7.3	5.8	1.2	2.5	.
C/C(=N\NC(=O)CC1N=C(Cc2ccccc2)NNC1=O)c1ccc(Br)cc1 (stereo unspecified)	-19.0	.	-8.2	-1.0	-1.7	-0.1	.
